Screening data: PubChem, several laboratories
MPTP block: inhibitors of mitochondrial permeability transition pore; isolated mouse mitochondria, Ca2+ swelling absorbance, 30 min; inhibition, % at 10 µM; hit rate 1.4% among 360,000; AID 602449;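 active means inhibition of 50% or more, scaled per plate between neutral and stimulator controls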;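 further: 0% = DMSO wells given calcium and 100% = 1 mM EGTA wells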
Beta apoptosis: beta cell apoptosis inhibition | protection from apoptosis, % (no concentration beside the values) | hit rate 0.8% among 300,000 | AID 435005 | INS-1E cytokine-induced death, ATP luminescence, 48 h; percent of positive-control rescue, neutral wells zero;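 active means Every replicate reaches about 75%, or at least half do and their mean reaches it too, limit read from the data; inconclusive means At least half of replicates reach the limit but their mean does not; inactive means Under half of replicates reach the limit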;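 further: 0% = cytokine-treated negative control wells and 100% = positive control rescue; higher means more ATP so stronger rescue from cytokine killing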
Mdm2 MdmX PPI: human Mdm2/MdmX binding inhibition; SaOS-2 split-luciferase Mdm2/MdmX complementation, luminescence; AID 485346; hit rate 3% among 330,000; inhibition, % at 8 µM;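 active means inhibition of at least 50% at 8 µM in the primary screen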
Target sequence (O15151 whole entry, looked up): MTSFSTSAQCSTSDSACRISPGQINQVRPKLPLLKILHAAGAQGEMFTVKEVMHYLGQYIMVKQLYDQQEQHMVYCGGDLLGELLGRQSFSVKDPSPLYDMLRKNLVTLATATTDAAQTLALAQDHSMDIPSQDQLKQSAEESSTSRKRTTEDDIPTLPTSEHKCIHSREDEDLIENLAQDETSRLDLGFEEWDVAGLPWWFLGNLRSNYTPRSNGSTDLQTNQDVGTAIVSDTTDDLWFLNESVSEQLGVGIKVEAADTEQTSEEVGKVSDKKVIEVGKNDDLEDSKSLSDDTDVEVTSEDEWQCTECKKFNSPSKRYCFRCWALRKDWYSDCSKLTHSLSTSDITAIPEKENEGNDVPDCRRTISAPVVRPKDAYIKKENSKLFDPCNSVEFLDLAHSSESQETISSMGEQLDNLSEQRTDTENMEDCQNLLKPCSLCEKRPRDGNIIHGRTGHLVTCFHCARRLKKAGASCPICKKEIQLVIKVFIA
Target sequence (Q00987 whole entry, looked up): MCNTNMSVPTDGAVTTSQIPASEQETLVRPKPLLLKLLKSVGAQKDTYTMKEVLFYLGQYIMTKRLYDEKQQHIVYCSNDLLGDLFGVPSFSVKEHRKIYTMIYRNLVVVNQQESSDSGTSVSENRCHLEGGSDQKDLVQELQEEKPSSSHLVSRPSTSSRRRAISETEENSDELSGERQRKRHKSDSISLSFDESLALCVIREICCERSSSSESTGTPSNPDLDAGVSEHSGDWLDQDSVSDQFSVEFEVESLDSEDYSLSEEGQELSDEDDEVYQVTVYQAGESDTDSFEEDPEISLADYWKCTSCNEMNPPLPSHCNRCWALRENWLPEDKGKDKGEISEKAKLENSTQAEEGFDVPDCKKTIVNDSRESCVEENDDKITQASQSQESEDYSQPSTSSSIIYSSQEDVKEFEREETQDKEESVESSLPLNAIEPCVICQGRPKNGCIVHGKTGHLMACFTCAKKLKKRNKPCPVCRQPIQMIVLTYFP
CSC inhib: cancer stem cell inhibition; inhibition, % at 7.5 µM; AID 2717; hit rate 1.1% among 300,000; cancer stem cell-like cells viability, luminescence; in the data active means inhibition above about 75%; inconclusive means no clear call, values can overlap the other calls; tested in HMLE shEcad cells
GRIN3A LBD mod: modulators (binders) of human NR3A ligand-binding domain; NR3A LBD differential scanning fluorimetry, Tm shift; 0% = protein alone, 100% = glycine-bound protein; Tm shift relative to glycine control, % at 25 µM; hit rate 2.5% among 340,000;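 active means melting temperature shift of at least 10% of the positive control shift, at one fixed dose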
SKKanGAS inh: blocks kanamycin growth of S. pyogenes SKKanGAS strain; BacTiter-Glo, 6 h; inhibition, % at 7.5 µM; hit rate 1.3% among 300,000; AID 1662;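 active means mean replicate score, as percent of positive control median, at least 50; inconclusive means mean below 50 but one replicate at or above 50; inactive means mean and every replicate below 50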;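 further: strain carries kanamycin resistance gene driven by streptokinase promoter and grows in 40 µg/ml kanamycin; loss of luminescence reflects streptokinase promoter inhibition or plain growth inhibition; 0% = median of DMSO wells and 100% = positive control at its reference dose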
Mdm2-MdmX conf: confirmation of human Mdm2/MdmX interaction inhibitors; hit rate 55% among 10,000; Mdm2-MdmX binding, luminescent assay; AID 489028; shares compounds with Mdm2 MdmX PPI; inhibition, % at 8 µM; in the data active means inhibition above about 40%
FLuc counter: full-length luciferase inhibition in Mdm2/MdmX counter-screen | shares compounds with Mdm2 MdmX PPI | SaOS-2 full-length luciferase counterscreen, luminescence | inhibition, % at 8 µM | hit rate 77% among 6,200 | AID 504607;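 active means mean inhibition at 8 µM reaching about 37%, which flags the compound as non-specific, limit read from the data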;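 further: p53-null SaOS-2 cells with luciferase driven by a doxycycline-inducible promoter; compound on cells about two nights before reading with doxycycline added after day one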
MPTP counter: membrane potential counter-screen of mitochondrial pore inhibitors; isolated mitochondria, Rhodamine 123 fluorescence; inhibition, % at 10 µM; shares compounds with MPTP block; hit rate 78% among 5,000; in the data active means inhibition above about 22%;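 further: 0% = DMSO vehicle and 100% = positive control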
MPTP abs DR: MPTP inhibition, dose response swelling confirmation | shares compounds with MPTP block | isolated mitochondria swelling, absorbance | IC50, µM | hit rate 58% among 780; in the data active means IC50 below about 20 µM
MPTP counter DR: active in counter-screen for permeability transition pore inhibitors | IC50, µM | AID 651564 | isolated mitochondria counterscreen, fluorescence read-out | shares compounds with MPTP block | hit rate 49% among 780; in the data active means IC50 below about 80 µM
* hit, by the source's call; i = inactive; u = inconclusive; x = not tested or not shown; ! = not confirmed by another sample. In the library only some 6.9% were active in any assay of this set; here they are far more common.

SMILES	MPTP block	Beta apoptosis	Mdm2 MdmX PPI	CSC inhib	GRIN3A LBD mod	SKKanGAS inh	Mdm2-MdmX conf	FLuc counter	MPTP counter	MPTP abs DR	others
CCN(CC)CCn1c(=N)n(CCOc2ccccc2)c2ccccc21	78*	-1	50*	41	-2	-4	61*	62*	2	i	MPTP counter DR=33*
Cc1cc(C(=O)CSc2nc3ccccc3c(=O)n2C)c(C)n1Cc1ccc2c(c1)OCO2	97*	99*	63*	21	-3	-1	32	x	94*	x
CC(C)(c1ccccc1)c1ccc(OCCCNCCO)cc1	94*	x	54*	5	2	2	37	x	-9	5.9*	MPTP counter DR=>80
Cc1ccc2sc(N(CCCN(C)C)C(=O)c3ccc(S(=O)(=O)N4CCCCCC4)cc3)nc2c1C	58*	x	63*	77*	1	-4	36	89*	-16	i	MPTP counter DR=64*
Oc1ccc2ccccc2c1-c1sc(Nc2ccccc2)n[n+]1-c1ccc(F)cc1	3	-7	-27	6	-5	9	x	x	x	x
Cn1cc([N+](=O)[O-])c(C(=O)N/N=C\c2c[nH]c3ccccc23)n1	1	-5	10	1	-3	2	x	x	x	x
CCCCOc1ccc(Br)cc1/C(C)=N/NC1=NCCN1	67*	56	89*	-12	-1	-12	64*	39*	92*	x
O=C(NNc1ccccc1[N+](=O)[O-])Nc1ccc(Cl)c(Cl)c1	102*	-13	87*	-5	15*	18	80*	41*	84*	x
O=C(/C=C/c1ccc(F)cc1)NC(=S)Nc1ccccc1	2	1	-5	3	1	-1	x	x	x	x
O=C(O)C1CCCC[C@H]1C(=O)Nc1ncc([N+](=O)[O-])s1 (some centres undefined)	-1	-4	1	-11	2	x	x	x	x	x
Cc1ccccc1-c1cc(C(=O)Nc2sc(C(=O)OC(C)C)c(C)c2C#N)c2ccccc2n1	91*	52	72*	111*	-3	59*	95*	24	79*	x
O=C1CSC(c2cccnc2)N1Cc1ccc(Cl)c(Cl)c1 (centres undefined)	2	-3	-8	3	-1	3	x	x	x	x
Cc1cc(C)c2ccc(/C=N/O)nc2c1O	0	0	42	21	2	35	x	x	x	x
O=C(Nc1ccc(Cl)c(Cl)c1)Nc1ccc(Br)cc1F	100*	x	95*	92*	40*	27	93*	35	74*	x
CCn1c2ccccc2c2cc(CNCc3ccc(OC)cc3OC)ccc21	73*	9	100*	-1	-2	16	60*	54*	37*	x
Cc1cc(C)cc(NC(=O)c2cccc3c2C(=O)N(C2CCCCC2)C3)c1	3	6	17	-23	1	16	x	x	x	x
CCOc1ccc(C2C=C(c3ccc(C)cc3)Nc3nnnn32)cc1 (centres undefined)	73*	0	50*	14	3	34	12	x	26*	x
Cc1ccc(C(=O)N2CCN(c3ccc([N+](=O)[O-])cc3)CC2)o1	-1	-10	13	12	1	-6	x	x	x	x
O=C(NNc1nc(-c2ccccc2)cs1)c1ccc(F)cc1	1	-5	54*	23	-1	53*	26	x	x	x
CCOc1ccc(CN(C)CC(O)COC(c2ccc(OC)cc2)c2ccc(OC)cc2)cc1 (centres undefined)	67*	0	59*	-4	-2	11	29	x	0	15*	MPTP counter DR=48*
